Screen size: about 370,000 compounds; about 6,800 (1.8%) were called active. Shown is part of a subset that was picked to be rich in actives. Unmarked numbers belong to inactive results.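 The calls were made as follows: active = activation above a cutoff set at the mean of all screened compounds plus 3 SD (cut at about 10% in these data); inactive = the rest.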

This experiment deals with Nuclear hormone receptor DAF-12 (Heterodera glycines), GAL4 fusion. Description: hgDAF-12 GAL4 fusion reporter activation – cell-based, luminescence, HEK293, UAS-luciferase, primary screen (AID 687014).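 Also: 0% = DMSO wells and 100% = sodium butyrate wells.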 Particulars: HEK293 GAL4-hgDAF12 UAS-luciferase reporter, agonist luminescence; at 6.8 µM; hits give high values; normalized to butyrate control. In general terms: A reporter such as luciferase makes a cellular process visible.
With `Nc1[nH]c(/C=C2/CCCCC2n2[nH]c(=O)n(-c3ccccc3)c2=O)c(Cc2ccccc2)[n+]1Cc1ccccc1` (stereo not given), the activation is 0.06%. To `Cc1ccc(N(CC(=O)Nc2cc(C)cc(C)c2)S(=O)(=O)c2cccc3nonc23)cc1` belongs 1%; to `C=C(C)C#CC(Cc1ccccc1)N(CC1CC1)/C(N)=N/C(=O)OCc1ccccc1` (stereo not given), 1.8%; to `O=C(COC(=O)c1ccco1)NCc1ccc(Cl)cc1`, 10.8% (active). With `CC(/C=N/NC(=O)c1cc(-c2ccc3ccccc3c2)n[nH]1)=C\c1ccco1` the figure was 20.6% (active); with `Cc1ccc(OCc2nc3ccccc3n2C)cc1`, 13.2% (active); with `Cc1ccnc(NC(=O)CNC(=O)c2ccccc2)c1`, 2.39%.

With `COc1cccc(C(=O)Nc2cc3c(cc2Br)OCCCO3)c1`, the activation is 13.2% (active). For the molecule `O=C(Nc1cccc(Cl)c1)OC1CC2CC1[C@H]1CCCCN1[C@H]2Cc1ccccc1` (stereo not given in full), the activation was -4.33%. With `O=C(Cn1c(N2CCN(C/C=C/c3ccccc3)CC2)nc2ccccc21)c1ccccc1` the figure was -0.26%.

Take `COc1ccccc1CCNS(=O)(=O)c1cc2c3c(c1)C(C)C(=O)N3CCC2` (stereo not given): the activation was -1.65%. With `COC(=O)[C@@]12CCCCC3=C1N(CCC3)C(=O)[C@H]2CC(=O)NCc1cccc2ccccc12` the figure was -3.73%; with `Cc1[nH]nc2c1C(c1ccc(Br)cc1)NC2=O` (stereo not given), 0.07%. As for `O=C(CN1CCCc2ccccc21)NCc1ccc(F)cc1`, the activation was 1.21%.

Take `COC(=O)C12C=C3CC(c4ccccc4)=C3C(=O)N1Cc1[nH]c3ccccc3c1C2` (stereo not given): the activation was -0.17%.

For the molecule `O=C(C(=O)N1CCC(CNS(=O)(=O)Cc2ccccc2)CC1)c1cc2ccccc2o1`, the activation was -2.92%. To `COc1ccc(/C=C2\CC3(OC(C)=O)CCCN2C3)cc1` (stereo not given) belongs -5.68%; to `Cc1ccc(NC(=O)CNCc2ccccn2)cc1S(=O)(=O)N(C)C`, 3.01%.

With `CCCNC(=O)c1c(Cl)cnn1-c1ccc(C)cc1`, the activation was 14.5% (active). With `CN1CCN(c2ccc(NC(=O)c3ccc4c(c3)OCCO4)cc2Cl)CC1` the figure was 28.8% (active); with `Cc1ccccc1Nc1nc(N)nc(CN2CCN(c3ccccn3)CC2)n1`, -1.77%; with `C[C@H](O)[C@@H]1C(=O)N2CCc3c([nH]c4c(-c5ccc6c(c5)OCO6)cccc34)[C@@H]2C[C@@H]1N(C)C(=O)c1ccco1`, 2.82%. Consider `O=C(NCc1ccccc1)[C@H]1CCCN1C(=O)[C@H]1CCCN1C(=O)c1cc(F)cc(F)c1`, for which the activation was -0.18%. To `COCCCNC(=O)C[C@H]1C[C@@]2(C(=O)OC)C(=C[C@H](C(C)(C)C)O[C@@H]2C)N(Cc2ccc(Cl)cc2Cl)C1=O` belongs -0.78%; to `Nc1[nH]c(C(=O)c2ccc(Br)cc2)c(-c2ccc3c(c2)OCO3)c1C(=O)NCCc1c[nH]c2ccccc12`, 1.89%; to `COC(=O)[C@H](C(C)C)N(CCCc1cn(Cc2ccccc2)nn1)S(=O)(=O)c1ccc(F)cc1Br`, -3.54%.

Consider `CN1CCCc2nc(-c3ccccc3)ccc21`, for which the activation was 7.25%. With `CN(C)c1ccnc2sc(C(=O)c3ccccc3)c(N)c12` the figure was 21.3% (active); with `COC(=O)C[C@@H]1CC[C@H]2[C@@H](COc3ccc(NS(=O)(=O)CC(F)(F)F)cc3C(=O)N2C)O1`, -0.04%; with `Cc1cc(N2CCN(C(=O)OC(C)(C)C)C[C@H]2C)ccc1N1CCN(Cc2ccccc2)[C@H](C)C1`, -0.97%. To `CCSc1ccccc1C(=O)Nc1ccc2c(c1)OCO2` belongs 3.85%.

With `CCn1c2ccc(F)cc2c2nnc(SCCN3CCOCC3)nc21`, the activation is 0.7%. To `COC(=O)Cc1nnn2c1[C@H](C)[C@H](c1ccccc1Br)OCC2` belongs -0.72%; to `COc1cc(SC)ccc1C(=O)Nc1cc(C)ccn1`, 15.5% (active). To `Cc1sc2ncnc(N3CCC(C(=O)Nc4nc5ccc(Cl)cc5s4)CC3)c2c1C` belongs 12.9% (active); to `Cc1nc(NC(=O)C(C)(C)C)sc1[N+](=O)[O-]`, -4.82%. To `CCOC(=O)c1ccc(NC2Nc3cc(C)nn3S2)cc1` (stereo not given) belongs 2.62%. Turning to `CCN1CCC(=NNC(=O)c2ccc(C)c([N+](=O)[O-])c2)CC1`, the activation is -0.03%. With `COCC(=O)N[C@@H]1C[C@@H]2O[C@@H](CO)CC[C@@H]2O[C@@H]1CCc1ccc(-c2ccccc2)cc1` the figure was 2.02%; with `O=C(NC1CCCC1)C(c1ccccn1)N(C(=O)c1csnn1)C1CCCC1` (stereo not given), -0.77%. To `CCS(=O)(=O)n1nc(-c2ccc(OC)cc2)nc1SC` belongs 2.82%. With `COc1ccc(Nc2cc(=O)n(-c3ccccc3)c3c2c(=O)n(C)c(=O)n3C)cc1` the figure was -1.79%; with `COc1ccc2nc(N3CCN(C(=O)c4ccc([N+](=O)[O-])o4)CC3)sc2c1`, -2.68%. Turning to `O=C(N/N=C/c1ccc(O)c(O)c1)C1c2ccccc2Oc2ccccc21`, the activation was -0.99%. To `Cn1c(CC2Sc3ccccc3NC2=O)nnc1SCC(=O)c1ccc(Cl)cc1` (stereo not given) belongs 2.7%.

In the case of `N#Cc1c(NC(=O)C2CC(Cl)=CCC2C(=O)O)sc2c1CCCCC2` (stereo not given), the activation was -1.72%. With `Cc1ccc(-n2c(SCC(=O)Nc3ccc(S(=O)(=O)Nc4nccs4)cc3)nnc2-c2cccnc2)cc1` the figure was -1%; with `O=C(NCCc1ccccc1)c1ccc(NC2=NC3CS(=O)(=O)CC3S2)cc1` (stereo not given), -1.54%. To `C=C(C)C#CC(Cc1ccccc1)NCC1CC1` (stereo not given) belongs 1.34%. With `COc1ccc(CNC(=O)COc2ccccc2C(=O)c2cnn(-c3ccccc3)c2)cc1OC` the figure was 13.4% (active).

On to `Brc1ccc(COCCc2cn(Cc3ccccc3)c3ccccc23)cc1`, for which the activation was 0.93%. In the case of `CC(=O)Nc1cccc(C(=O)OCC(=O)NCc2cc(C)c(O)c(C)c2)c1`, the activation is 3.44%. To `COC(=O)c1sc(NC(=O)COC(=O)C2CCC2)c(C(=O)OC)c1C` belongs 0.97%; to `NS(=O)(=O)c1cc(C(=O)NCCOc2ccccc2)c(Cl)cc1Cl`, -5.7%; to `COC(C(=O)Nc1ccc(S(=O)(=O)Nc2ccc(C)c(C)c2)cc1)c1ccccc1` (stereo not given), -3.51%.

For `COC(=O)C1CN(CCc2ccccc2)CCS(=O)(=O)N1Cc1ccc(F)cc1` (stereo not given), the activation is 2.5%.

With `CCOC(=O)C1=CN(Cc2ccc(Br)cc2)S(=O)(=O)N(C)C1C` (stereo not given), the activation is 0.23%. As for `CCCCNc1cccc2c1S(=O)(=O)N[C@@H](C)CO2`, the activation is 0.24%. With `COc1ccc(C2=Nc3cc(C)ccc3OC2)cc1` the figure was 15.9% (active). With `Cc1cccc(NC(=O)c2cc3c(C)nn(-c4ccccc4)c3s2)c1` the figure was 3.47%; with `CC(=O)N1Cc2ccccc2CC1C(=O)O` (stereo not given), 2.94%; with `O=C(NNC(=O)c1ccc(Cl)cc1Cl)c1cccs1`, 18.7% (active). Consider `Cc1cc(Br)cn2c(Cc3ccccc3C(F)(F)F)c(-c3ccc(Cl)cc3)nc12`, for which the activation is 0.95%.

Regarding `COC(=O)[C@]12C[C@H](CC(=O)NCc3ccc(OC)c(OC)c3)C(=O)N(Cc3ccccc3)C1=C[C@H](C(C)C)O[C@@H]2C1CC1`, the activation was -0.64%. To `Cc1ccc(S(=O)(=O)NCCC(=O)Nc2cccc(S(N)(=O)=O)c2)cc1C` belongs 1.82%; to `Cc1occc1C(=O)Nc1cccc(Cn2cccn2)c1`, 0.48%; to `Cc1ccc(C(=O)C2CCN(CC(=O)NCCC(C)C)CC2)cc1`, -0.75%. With `CCOc1ccccc1C(=O)N1CCC[C@@H]1C(=O)N1CCC[C@H]1C(=O)NCc1ccccc1` the figure was -0.69%; with `Cc1cc2c(=O)n(CC(=O)NCC(=O)Nc3ccc(C(C)C)cc3)cnc2s1`, 1.17%. As for `CCC1([N+](=O)[O-])COC(c2ccc(C)cc2)OC1` (stereo not given), the activation was 1.83%.

Take `O=C(CP(=O)(c1ccccc1)c1ccccc1)N1CCOCC1`: the activation is 1.84%. For the molecule `CS(=O)(=O)N(CC(=O)N/N=C/c1ccccn1)c1ccc(Oc2ccccc2)cc1`, the activation was 2.64%.

Turning to `C/C(=N\Nc1ccc(S(N)(=O)=O)cc1[N+](=O)[O-])c1cccs1`, the activation is -0.57%. With `O=[N+]([O-])c1cc(C(F)(F)F)ccc1NN=C1CCCC1` the figure was 0.04%; with `OC(c1ccccc1)c1nc(-c2cnc3ccccc3c2)cs1` (stereo not given), 22.6% (active). As for `O=C(Nc1ccccc1)N1CCN(Cc2nc3ccccc3c(=O)[nH]2)CC1`, the activation was 3.62%. Turning to `O=c1oc(/C=C/c2ccccc2)nc2ccccc12`, the activation is 16% (active).

As for `Cc1ccc(NC(=O)Nc2cc(C)nn2-c2ccccc2)cc1`, the activation was 0.6%. To `O=C(c1cccs1)N1CCCC(c2nc(-c3ccc(F)cc3)no2)C1` (stereo not given) belongs 3.47%. With `COc1ccc2nc(-c3ccccn3)ccc2c1` the figure was 14.8% (active). To `CC1(C)N=C(N)NC(Nc2ccc(Cl)cc2)=N1` belongs -2.03%. `CCOC(=O)c1c(C)[nH]c(C2=NNC(=NC(C)COC)SC2)c1C` (stereo not given): the activation is 12.9% (active). With `CCCNC(=O)C1CC(=O)N(c2ccc(OCC(=O)Nc3cccc(C)c3C)cc2)C1` (stereo not given) the figure was 0.77%. To `Cc1ccc(NC(=O)Cc2cccc(F)c2)c(S(=O)(=O)N2CCOCC2)c1` belongs 1.41%; to `CC(NC(=O)c1cccc2ccccc12)c1ccc2c(c1)CCCC2` (stereo not given), 1.33%; to `COc1ccc2nc(SCc3ccccc3)nc(C)c2c1`, 16.3% (active).

Take `Cc1cccc(NC(=O)/C=C/c2ccc3c(c2)OCO3)n1`: the activation is 17.7% (active). As to `COC(=O)c1sc(NC(=O)c2ccc(OC)cc2OC)nc1C`, the activation was 19.3% (active).

For the molecule `COC(=O)[C@H](Cc1ccccc1)NC(=O)Nc1ccc(S(N)(=O)=O)cc1`, the activation is -0.11%.

With `Cc1ccc(S(=O)(=O)N(C)C)cc1NC(=O)COC(=O)C1COc2ccccc2O1` (stereo not given), the activation is 1.41%.

These data come from PubChem BioAssay AID687014 (The Scripps Research Institute Molecular Screening Center, 2013).
